Assay results taken from PubChem BioAssay AID1159580 (chemical genetic matrix, 2015).
Hit rate of the full screen: of about 5,500 compounds, about 2,000 (36%) were called active. Roughly 18% stayed inconclusive and do not appear here. No stated cut-off is given here; in the data, active means normalized growth mostly below about 0.91 (no sharp cut-off); inconclusive means no clear call, values can overlap the other calls; inactive means mostly above about 0.92. The list shows a part of the results.

Experiment: chemical genetic growth profiling, strain panel (AID 1159580);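 further: tested at 20 µM; growth read once vehicle control cultures reached saturation at 30 °C; 1 = growth at the plate median or of vehicle wells; lower values mean less growth of the strain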
Conditions: growth OD
[1] = S. cerevisiae deletion strains, locus YDL101C, strain DUN1, active compounds read low
[2] = S. cerevisiae deletion strains, locus YHR030C, strain SLT2, active compounds read low

Measured: normalized growth

CCCCCc1ccc(S(=O)(=O)Nc2cccnc2Oc2ccc(Cl)cc2)cc1
inactive: S. cerevisiae deletion strains, locus YAL013W, strain DEP1, active compounds read low 0.988 | S. cerevisiae deletion strains, locus YBR229C, strain ROT2, active compounds read low 1 | [1] 0.992 | S. cerevisiae deletion strains, locus YDL134C, strain PPH21, active compounds read low 0.994 | S. cerevisiae deletion strains, locus YDR150W, strain NUM1, active compounds read low 1 | S. cerevisiae deletion strains, locus YEL061C, strain CIN8, active compounds read low 1 | S. cerevisiae deletion strains, locus YGR078C, strain PAC10, active compounds read low 1 | [2] 0.965 | S. cerevisiae deletion strains, locus YHR087W, strain rtc3, active compounds read low 0.987 | S. cerevisiae deletion strains, locus YJL187C, strain SWE1, active compounds read low 0.998 | S. cerevisiae deletion strains, locus YJR043C, strain POL32, active compounds read low 0.988 | S. cerevisiae deletion strains, locus YJR075W, strain HOC1, active compounds read low 0.964 | S. cerevisiae deletion strains, locus YLR039C, strain RIC1, active compounds read low 0.951 | S. cerevisiae deletion strains, locus YLR058C, strain SHM2 (second series), active compounds read low 0.994 | S. cerevisiae deletion strains, locus YLR085C, strain ARP6, active compounds read low 1 | S. cerevisiae deletion strains, locus YLR262C, strain YPT6, active compounds read low 0.951 | S. cerevisiae deletion strains, locus YML094W, strain GIM5, active compounds read low 0.998 | S. cerevisiae deletion strains, locus YMR219W, strain ESC1, active compounds read low 0.996 | S. cerevisiae deletion strains, locus YMR263W, strain SAP30, active compounds read low 0.997 | S. cerevisiae deletion strains, locus YMR307W, strain GAS1, active compounds read low 0.992 | S. cerevisiae deletion strains, locus YNL128W, strain TEP1, active compounds read low 1.01 | S. cerevisiae deletion strains, locus YNL153C, strain GIM3, active compounds read low 1 | S. cerevisiae deletion strains, locus YNL298W, strain CLA4 (second series), active compounds read low 1.01 | S. cerevisiae deletion strains, locus YNL322C, strain KRE1, active compounds read low 0.995 | S. cerevisiae deletion strains, locus YNR030W, strain Alg12, active compounds read low 0.984 | S. cerevisiae deletion strains, locus YOL006C, strain TOP1, active compounds read low 0.986 | S. cerevisiae deletion strains, locus YPL055C, strain LGE1, active compounds read low 0.989 | S. cerevisiae deletion strains, locus YPL241C, strain CIN2, active compounds read low 1.08 | S. cerevisiae deletion strains, locus YPR135W, strain CTF4, active compounds read low 1.02 | S. cerevisiae strains, strain wild type, active compounds read low 1

CCCCCc1ccc(S(=O)(=O)Nc2ncc(C)cc2Br)cc1
inactive: S. cerevisiae deletion strains, locus YAR019C, strain CDC15, active compounds read low 0.955 | S. cerevisiae deletion strains, locus YBL105C, strain PKC1, active compounds read low 0.953 | S. cerevisiae deletion strains, locus YBR135W, strain CKS1, active compounds read low 0.942 | S. cerevisiae deletion strains, locus YBR136W, strain MEC1, active compounds read low 0.952 | S. cerevisiae deletion strains, locus YBR160W, strain CDC28, active compounds read low 0.947 | S. cerevisiae deletion strains, locus YDL017W, strain CDC7, active compounds read low 0.953 | S. cerevisiae deletion strains, locus YDL028C, strain MPS1, active compounds read low 0.953 | [1] 0.962 | S. cerevisiae deletion strains, locus YDL108W, strain KIN28, active compounds read low 0.951 | S. cerevisiae deletion strains, locus YDL132W, strain cdc53, active compounds read low 0.962 | S. cerevisiae deletion strains, locus YDL214C, strain PRR2, active compounds read low 0.832 | S. cerevisiae deletion strains, locus YDR052C, strain DBF4, active compounds read low 0.962 | S. cerevisiae deletion strains, locus YDR054C, strain cdc34, active compounds read low 0.945 | S. cerevisiae deletion strains, locus YDR226W, strain ADK1, active compounds read low 0.959 | S. cerevisiae deletion strains, locus YDR477W, strain SNF1, active compounds read low 0.873 | S. cerevisiae deletion strains, locus YER123W, strain YCK3, active compounds read low 0.835 | S. cerevisiae deletion strains, locus YER133W, strain GLC7, active compounds read low 0.884 | S. cerevisiae deletion strains, locus YFL009W, strain cdc4, active compounds read low 0.957 | S. cerevisiae deletion strains, locus YFL029C, strain CAK1, active compounds read low 0.949 | S. cerevisiae deletion strains, locus YFR003C, strain YPI1, active compounds read low 0.959 | S. cerevisiae deletion strains, locus YFR019W, strain FAB1, active compounds read low 0.939 | S. cerevisiae deletion strains, locus YFR028C, strain CDC14, active compounds read low 0.95 | S. cerevisiae deletion strains, locus YGR040W, strain KSS1, active compounds read low 0.865 | S. cerevisiae deletion strains, locus YGR052W, strain FMP48, active compounds read low 0.847 | S. cerevisiae deletion strains, locus YGR092W, strain DBF2, active compounds read low 0.769 | S. cerevisiae deletion strains, locus YHR079C, strain IRE1, active compounds read low 0.835 | S. cerevisiae deletion strains, locus YHR082C, strain KSP1, active compounds read low 0.857 | S. cerevisiae deletion strains, locus YHR205W, strain SCH9, active compounds read low 0.702 | S. cerevisiae deletion strains, locus YIL147C, strain SLN1, active compounds read low 0.96 | S. cerevisiae deletion strains, locus YJL095W, strain BCK1, active compounds read low 0.789 | S. cerevisiae deletion strains, locus YJL128C, strain PBS2, active compounds read low 0.852 | S. cerevisiae deletion strains, locus YJL157C, strain FAR1, active compounds read low 0.863 | S. cerevisiae deletion strains, locus YJR016C, strain ILV3, active compounds read low 0.96 | S. cerevisiae deletion strains, locus YJR066W, strain TOR1 (second series), active compounds read low 0.856 | S. cerevisiae deletion strains, locus YJR066W, strain TOR1, active compounds read low 0.906 | S. cerevisiae deletion strains, locus YKL067W, strain YNK1, active compounds read low 0.853 | S. cerevisiae deletion strains, locus YKL101W, strain HSL1, active compounds read low 0.78 | S. cerevisiae deletion strains, locus YKL193C, strain SDS22, active compounds read low 0.964 | S. cerevisiae deletion strains, locus YKL203C, strain TOR2, active compounds read low 0.936 | S. cerevisiae deletion strains, locus YLR133W, strain CKI1, active compounds read low 0.845 | S. cerevisiae deletion strains, locus YLR403W, strain SFP1, active compounds read low 0.779 | S. cerevisiae deletion strains, locus YML070W, strain DAK1, active compounds read low 0.78 | S. cerevisiae deletion strains, locus YMR001C, strain CDC5, active compounds read low 0.955 | S. cerevisiae deletion strains, locus YMR205C, strain PFK2 (second series), active compounds read low 0.836 | S. cerevisiae deletion strains, locus YMR277W, strain FCP1, active compounds read low 0.956 | S. cerevisiae deletion strains, locus YNL006W, strain LST8, active compounds read low 0.968 | S. cerevisiae deletion strains, locus YNL020C, strain ARK1, active compounds read low 0.796 | S. cerevisiae deletion strains, locus YNL161W, strain CBK1, active compounds read low 0.961 | S. cerevisiae deletion strains, locus YNL183C, strain NPR1, active compounds read low 0.806 | S. cerevisiae deletion strains, locus YNL207W, strain RIO2, active compounds read low 0.968 | S. cerevisiae deletion strains, locus YNL222W, strain SSU72, active compounds read low 0.951 | S. cerevisiae deletion strains, locus YNL307C, strain MCK1 (second series), active compounds read low 0.811 | S. cerevisiae deletion strains, locus YOL078W, strain AVO1, active compounds read low 0.95 | S. cerevisiae deletion strains, locus YOL136C, strain PFK27, active compounds read low 0.818 | S. cerevisiae deletion strains, locus YOR061W, strain CKA2, active compounds read low 0.815 | S. cerevisiae deletion strains, locus YOR119C, strain RIO1, active compounds read low 0.893 | S. cerevisiae deletion strains, locus YOR231W, strain MKK1, active compounds read low 0.783 | S. cerevisiae deletion strains, locus YOR329C, strain SCD5, active compounds read low 0.957 | S. cerevisiae deletion strains, locus YPL031C, strain PHO85, active compounds read low 0.882 | S. cerevisiae deletion strains, locus YPL153C, strain RAD53, active compounds read low 0.829 | S. cerevisiae deletion strains, locus YPL204W, strain HRR25, active compounds read low 0.843 | S. cerevisiae deletion strains, locus YPL209C, strain IPL1, active compounds read low 0.955 | S. cerevisiae deletion strains, locus YPR025C, strain CCL1, active compounds read low 0.955 | S. cerevisiae deletion strains, locus YPR106W, strain ISR1, active compounds read low 0.921 | S. cerevisiae deletion strains, locus YPR111W, strain DBF20, active compounds read low 0.903 | S. cerevisiae deletion strains, strain NNK1, active compounds read low 0.923 | S. cerevisiae deletion strains, strain TSCII, active compounds read low 0.955
active: [2] 0.568 | S. cerevisiae deletion strains, locus YKL048C, strain ELM1, active compounds read low 0.793 | S. cerevisiae deletion strains, locus YLR113W, strain HOG1, active compounds read low 0.674 | S. cerevisiae deletion strains, locus YPL256C, strain CLN2, active compounds read low 0.792
